Source: PubChem BioAssay
JMJD2A Tudor – JMJD2A Tudor domain (human) inhibition. AlphaScreen JMJD2A-Tudor / H3K4me3 peptide binding. O75164. Potency, µM (titrated, usually from 114 µM), for the others: at the top dose activity change, negative = inhibition, most hits filed as inhibitors. 390,000 tested, 4.4% active. AID 504339; note: % is set by controls: 0 for no effect and ±100 for the full control effect; nearly all actives have a fitted effect of over 50% in size
G9a inh – inhibitors of human histone lysine methyltransferase G9a | Potency, µM (highest dose often 102 µM), inactives show top-dose activity, negative = inhibition, usual class: inhibitors | Q96KQ7 | G9a H3K9 monomethylation, AlphaScreen, 2 h | 350,000 tested, 8.8% active; note: % is set by controls: 0 for no effect and ±100 for the full control effect; nearly all actives have a fitted effect of over 75% in size
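Quantitative HTS format: methyltransferase activity on a biotin-tagged H3K9 peptide is measured by AlphaScreen, using a rabbit anti-monomethyl-H3K9 antibody with streptavidin donor and anti-IgG acceptor beads. Final levels are 20 nM enzyme, 500 nM peptide, 20 uM SAM; 2 h RT.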
BAZ2B block – blocks human BAZ2B. Q9UIF8. AlphaScreen BAZ2B-H3K14Ac peptide displacement. Potency, µM (series often up to 114 µM), for inactives: top-dose activity change, negative = inhibition, actives largely listed as inhibitors. 360,000 tested, 4.4% active. AID 504333; note: % is set by controls: 0 for no effect and ±100 for the full control effect; nearly all actives have a fitted effect of over 60% in size
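Protein-peptide AlphaScreen: BAZ2B 50 nM, b-H3K14Ac 50 nM, 1x PBS pH 7.4 + 0.01% Tween-20. Preincubation 30 min RT; cpd 30 min RT (top 110 uM); beads 20 min RT, light-protected.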
HP1b chromo inh – inhibitors of HP1-beta chromodomain binding to methylated histone tails | P83916 | AlphaScreen HP1-beta / biotin-H3K9me3 peptide binding | Potency, µM (series often up to 114 µM), without a hit: at the top dose activity change, negative = inhibition, actives largely listed as inhibitors | 390,000 tested, 0.56% active | AID 540317; note: nearly all actives have a fitted effect of over 70% in size
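AlphaScreen: HP1-beta (50 nM) preformed 30 min with biotin-H3(1-18)K9me3 peptide (50 nM) in PBS pH 7.4, 0.01% Tween-20. Compound added for 30 min at RT, then streptavidin donor/nickel chelate acceptor beads (10 ug/mL) for 30 min.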
VDR inhibitor – inhibitors of human vitamin D receptor. P11473. VDR-SRC2-3 peptide fluorescence polarization, 2 h. Potency, µM, for inactives: max response, negative = inhibition, actives largely listed as inhibitors. 400,000 tested, 0.93% active. AID 504847; note: % is set by controls: 0 for no effect and ±100 for the full control effect
Target sequence (P11473 whole entry, looked up): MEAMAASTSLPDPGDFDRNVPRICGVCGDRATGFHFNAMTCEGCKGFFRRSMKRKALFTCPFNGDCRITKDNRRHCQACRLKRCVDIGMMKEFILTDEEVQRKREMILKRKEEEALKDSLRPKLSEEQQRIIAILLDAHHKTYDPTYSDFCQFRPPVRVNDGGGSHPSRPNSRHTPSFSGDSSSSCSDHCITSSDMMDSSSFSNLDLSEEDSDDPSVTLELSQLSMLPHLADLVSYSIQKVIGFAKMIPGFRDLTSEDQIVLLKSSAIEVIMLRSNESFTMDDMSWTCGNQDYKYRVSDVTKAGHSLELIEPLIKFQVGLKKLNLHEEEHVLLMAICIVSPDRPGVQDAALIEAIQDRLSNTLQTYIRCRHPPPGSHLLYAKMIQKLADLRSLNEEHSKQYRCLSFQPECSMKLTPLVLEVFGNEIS
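Reagent solutions, kept cold and dark, are dispensed first; compounds are then pinned in at 23 nl, plates briefly spun, and incubated 2 h at ambient temperature. Inhibition of VDR–SRC2-3 peptide binding is read by fluorescence polarization.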
PLK1 PBD inh – inhibitors of human PLK1 polo-box domain binding. Potency, µM, inactives show max response, negative = inhibition, usual class: inhibitors. 360,000 tested, 2.8% active. P53350. Plk1 PBD binding of FITC phosphopeptide, fluorescence polarization; note: series mostly up to about 57 µM; % is set by controls: 0 for no effect and ±100 for the full control effect; nearly all actives have a fitted effect of over 65% in size
Active calls of the source: *; ? = inconclusive; . = no result shown; [ ] = dose if it differs, or a comment. Only some compounds are listed: those with a hit (about 11% of all), similar ones and a draw of the others. Calls come from the whole dose curve; as a rule, active = well fitted curve in the direction sought with a large enough effect; inconclusive = small, poorly fitted or top-dose-only effect, or another doubt; inactive = no such curve, though single readings can be large; an effect the other way counts as inactive or inconclusive. Potency is the fitted concentration of half-maximal effect.

SMILES	JMJD2A Tudor	G9a inh	BAZ2B block	HP1b chromo inh	VDR inhibitor	PLK1 PBD inh
O=C(NCCc1ccccc1)C1CCN(Cc2ccccc2F)CC1	2.5µM*	7.9µM*	56µM*	25µM*	6%	-11%
COc1cc(OC)c(C(=O)NCc2cccnc2)cc1OC	-17%	-1%[59 µM]	-19%	-18%	-18%	?
CN1CCc2c(sc3c2C(=O)NC(c2ccc(OC(=O)c4ccccc4)cc2)N3)C1 (stereo not drawn)	-30%	13µM*	-17%	-5%	45µM*	.
O=C(Nc1nc2c(Br)cccc2s1)C1CC1	49%	.	4%	79%	?	-13%
CCCc1cc(=O)[nH]c(SCC(=O)N(C)C2CCS(=O)(=O)C2)n1 (stereo not drawn)	0%	7%[59 µM]	2%	36%	17%	-5%
COc1ccccc1CNC(=O)c1cccc(NC(=O)N2CCSc3ncccc32)c1	0%	2%[59 µM]	-12%	30%	0%	.
CCOC(=O)C1=NN(C(C)=O)C2(CC(=O)N(c3cccc(C)c3)C2=O)C1 (stereo not drawn)	-15%	24%	4%	-5%	-23%	27µM*
CSc1nc2c(c(=O)[nH]c(=O)n2C)n1C/C=C(\C)Cl	-8%	40µM*	-8%	-11%	-8%	-9%
CC(=O)c1ccc(N2CCN(S(=O)(=O)c3ccc4c5c3CC(=O)N5CC(C)S4)CC2)cc1 (stereo not drawn)	-18%	45µM*	-21%[57.1 µM]	17%[57 µM]	-14%	-8%
CCN1CCc2c(C#N)c(N3CCOCC3)nc(NCc3ccccc3)c2C1	-20%	?	?	3%	-19%	-2%
CCCC(c1nnnn1Cc1cccs1)N1CCN(C2CCCC2)CC1 (stereo not drawn)	56µM*	?	?	?	-27%	27µM*
Cc1ccc2occ(CC(=O)N(Cc3ccc(Cl)cc3)Cc3ccco3)c2c1	32%	-4%[59 µM]	10%	59%	13%	.
O=C(CN1CCCCCCC1)N/N=C/c1ccc(F)cc1F	?	22µM*	-6%	?	-21%	-21%
CCOc1ccc2c(c1)c(=O)c(C(=O)c1ccc(CC)cc1)cn2CC(=O)Nc1ccccc1OC	?	-30%[59 µM]	-15%	26%	-10%	.
CCOc1ccc2[nH]cc(S(=O)(=O)c3ccc(C)cc3)c(=O)c2c1	1%	-4%	-14%	48%	-5%	1%
CCOc1ccc(NC(=O)C(=O)NCCN2CCN(S(=O)(=O)c3ccccc3)CC2)cc1	?	-1%	-2%	-2%	?	24µM*
CCc1ccc(C(=O)c2cn(CC(=O)Nc3ccc4c(c3)OCO4)c3cc(OC)c(OC)cc3c2=O)cc1	-35%	-28%[59 µM]	79µM*	26%	-6%	.
OCCNc1nc(Cl)nc(NCc2ccco2)n1	-18%	-7%[12.7 µM]	-16%	27%	-16%	-4%
CSC1=C(C#N)C(CC(C)C)C(C(C)=O)=C(C)N1 (stereo not drawn)	12%	50µM*	6%	53%	-2%	-17%
CCOCCCNC(=O)c1c(NC(=O)c2cc(=O)c3cc(C)c(C)cc3o2)sc2c1CCC2	-7%	6%[59 µM]	25%	64%	4%	.
COC(=O)C1CSC2c3ccccc3C(=O)N12 (stereo not drawn)	-7%	.	.	19%	-19%	?
Nc1cc(C(=O)N/N=C/c2cccc([N+](=O)[O-])c2)n[nH]c1=O	?	?	56µM*	81%	11%	-4%
O=c1cc(-c2ccco2)oc2ccc(Cl)cc12	-11%	-18%[12.7 µM]	4%	21%	-7%	-8%
CCCN(CCC)C(=O)c1cc([N+](=O)[O-])cc2c1-c1ccc([N+](=O)[O-])cc1C2=C(C#N)C#N	?	45µM*	?	-13%	40µM*	?
C/C(=N/NC(=O)c1cnccn1)c1cccs1	25µM*	-10%[59 µM]	?	29%	-3%	-7%
